What all share (conditions): 25 µM; exposure: 24-48 hpf
The subject of assay [1] is Danio rerio Tg(wt1b:EGFP) embryo, pronephros. Kind of assay: glomerular separation, fold change vs DMSO control; higher = glomeruli further apart (abnormal). In short, it runs like this:
(§1)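 Dechorionated Tg(wt1b:EGFP) zebrafish embryos were treated with 25 μM compound in 0.5% DMSO, in HEPES-buffered E3 with 0.003% PTU, from 24 to 48 hpf at 28.5°C. On maximum projections of dorsal pronephros images, 16 hand-placed reference points in Fiji gave distances and angles, and values more than 2 SD from the feature mean were left out. Results are fold changes over the mean of same-day DMSO-treated embryos.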

Assay [2] shares this test system. Kind of assay: glomerular width (mean of left and right), fold change vs DMSO control; higher = wider glomerulus. In short, it runs like this: as §1
Assay [3] shares this test system. Kind of assay: fraction of imaged embryos annotated as normal kidney; higher = less nephrotoxic; extreme values may be limits of the assay. In short, it runs like this: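 Zebrafish embryos carrying Tg(wt1b:EGFP) were dechorionated and exposed to 25 μM compound (0.5% DMSO) between 24 and 48 hpf at 28.5°C. Their pronephroi were imaged by widefield fluorescence, and each embryo was classed by hand from maximum projections. The measure is the fraction of embryos per treatment falling in the normal-kidney category.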

The test system is the same in assay [4]. Kind of assay: pronephric angle neck segment to proximal convoluted tubule (mean of left and right), fold change vs DMSO control; higher = larger pronephric angle. In short, it runs like this: as §1

This is an account of results in the supplement of paper PMC7366291.

Counter-ions that a name gives are not always drawn. ± gives the standard deviation or the standard deviation of the averaged measurements.

The compound `C#C[C@]1(O)CC[C@H]2[C@@H]3CCC4=CCCC[C@@H]4[C@H]3CC[C@@]21C` [Lynestrenol] had a glomerular separation in assay [1] of 0.801 ± 0.38. Besides, the glomerular width in assay [2] came out at 0.994 ± 0.054. Further, the “fraction of imaged embryos annotated as normal kidney” value (shortened to “fraction of imaged embryos annotated”) in assay [3] was found to be 0.917. Besides, the “pronephric angle neck segment” value in assay [4] is 1.02 ± 0.051.

Take `CS(=O)(=O)OCCCCOS(C)(=O)=O` [Busulfan]: the glomerular separation in assay [1] was 0.771 ± 0.21. For the same compound, in assay [2], the glomerular width turned out to be 0.97453 ± 0.00036. For the same compound, in assay [3], the “fraction of imaged embryos annotated” value is 0.75. The “pronephric angle neck segment” value in assay [4] came to 0.943 ± 0.034.

The compound `O=C(CCCCC(=O)Nc1c(I)cc(I)c(C(=O)O)c1I)Nc1c(I)cc(I)c(C(=O)O)c1I` [Iodipamide] registered a glomerular separation in assay [1] of 0.857 ± 0.54. Moreover, in assay [2], the glomerular width was determined as 1.05 ± 0.076. For the same compound, the “fraction of imaged embryos annotated” value in assay [3] is 0.75. Also, in assay [4], the “pronephric angle neck segment” value came out at 1.0067 ± 0.00076.

As for `NS(=O)(=O)c1cc2c(cc1Cl)NC(C(Cl)Cl)NS2(=O)=O` (centres undefined) [Trichlormethiazide], in assay [1], the glomerular separation came to 0.873 ± 0.36. Besides, the glomerular width in assay [2] is 0.992 ± 0.012. In assay [3], the “fraction of imaged embryos annotated” value was 0.75. Besides, in assay [4], the “pronephric angle neck segment” value came to 0.899 ± 0.015.

In assay [1], `O=C(O)c1cn(-c2ccc(F)cc2)c2cc(N3CCNCC3)c(F)cc2c1=O` [Sarafloxacin] yielded a glomerular separation of 1.17 ± 0.4. This compound also showed a glomerular width in assay [2] of 1.08 ± 0.039. Also, the “fraction of imaged embryos annotated” value in assay [3] is 0.455. The “pronephric angle neck segment” value in assay [4] came to 1.02 ± 0.013.

In assay [1], `CC(=O)[C@H]1CC[C@H]2[C@@H]3CC=C4C[C@@H](O)CC[C@]4(C)[C@H]3CC[C@]12C` [Pregnenolone] came in with a glomerular separation of 1.31 ± 0.74. Further, the glomerular width in assay [2] is 1.14 ± 0.018. For the same compound, the “fraction of imaged embryos annotated” value in assay [3] was determined as 0.583. For the same compound, the “pronephric angle neck segment” value in assay [4] was 0.999 ± 0.16.

`CCC1(c2ccccc2)NC(=O)N(C)C1=O` (centres undefined) [Mephenytoin] returned a glomerular separation in assay [1] of 1.13 ± 0.4. This compound displayed a glomerular width in assay [2] of 0.9232 ± 0.0066. For the same compound, the “fraction of imaged embryos annotated” value in assay [3] was found to be 0.75. Further, in assay [4], the “pronephric angle neck segment” value amounted to 1.0068 ± 0.00059.

Turning to `Cc1ccccc1OCC(O)CO` (centres undefined) [Mephenesin], the glomerular separation in assay [1] turned out to be 1.06 ± 0.57. For the same compound, in assay [2], the glomerular width stood at 1.01 ± 0.012. Moreover, the “fraction of imaged embryos annotated” value in assay [3] came out at 0.917. The “pronephric angle neck segment” value in assay [4] stood at 0.993 ± 0.033.

In assay [1], `O=C(CCNNC(=O)c1ccncc1)NCc1ccccc1` [Nialamide] yielded a glomerular separation of 1.06 ± 0.4. The same compound had a glomerular width in assay [2] of 0.97 ± 0.056. For the same compound, in assay [3], the “fraction of imaged embryos annotated” value was found to be 0.583. The “pronephric angle neck segment” value in assay [4] turned out to be 0.99 ± 0.061.

`NNCCc1ccccc1` [Phenelzine sulfate]: the glomerular separation in assay [1] stood at 0.964 ± 0.27. In assay [2], this compound registered a glomerular width of 1.04 ± 0.016. For the same compound, the “fraction of imaged embryos annotated” value in assay [3] was found to be 0.833. In assay [4], the “pronephric angle neck segment” value was determined as 0.93 ± 0.067.

Consider `CCCCC(O)c1ccccc1` (centres undefined) [Fenipentol], for which the glomerular separation in assay [1] amounted to 1.17 ± 0.29. Also, the glomerular width in assay [2] came out at 0.993 ± 0.03. Further, in assay [3], the “fraction of imaged embryos annotated” value amounted to 0.833. Moreover, the “pronephric angle neck segment” value in assay [4] was 0.967 ± 0.017.
